Sampled rows, rich in hits. Any-hit rate of the full collection: about 2.5%.
MRP reversal: MRP-mediated drug resistance reversal; H69AR cells + 2 uM doxorubicin, CellTiter-Glo, 72 h; differential viability (reversal), % at 10 µM; 85,000 tested, 0.04% active; AID 602;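 active means viability drop by adding the cancer drug above about 55%, with treated viability meeting a 40% cutoff, limit read from the data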;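 further: larger differential means the compound sensitizes cells more to doxorubicin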
Measles CPE: protection of cells from measles virus; 140,000 tested, 1.5% active; AID 841; Measles virus-infected cells, CPE protection, absorbance; protection (pct of control), % at 4 µM; in the data active means protection mostly above about 24%, no sharp cut-off; inactive means mostly below about 26%
MRP-1 activ: MRP-1 activation; 140,000 tested, 0.61% active; H69AR cells + doxorubicin, viability rescue, CellTiter-Glo; AID 799; viability increase, % at 10 µM;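 active means viability gain under doxorubicin at or above a set limit, the compound median plus 3 SD, cut at about 4.7% in these data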;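 further: MRP-1 overexpressing cells given doxorubicin 25 µM after compound pretreatment; 18-22 h compound pretreatment then 72 h with doxorubicin before readout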
sEH act: increases human soluble epoxide hydrolase activity; 91,000 tested, 0.04% active; activation, % at 2 µM; P34913; purified human sEH enzymatic activity, activator screen; in the data active means activation above about 37%
Target sequence (P34913 whole entry, looked up): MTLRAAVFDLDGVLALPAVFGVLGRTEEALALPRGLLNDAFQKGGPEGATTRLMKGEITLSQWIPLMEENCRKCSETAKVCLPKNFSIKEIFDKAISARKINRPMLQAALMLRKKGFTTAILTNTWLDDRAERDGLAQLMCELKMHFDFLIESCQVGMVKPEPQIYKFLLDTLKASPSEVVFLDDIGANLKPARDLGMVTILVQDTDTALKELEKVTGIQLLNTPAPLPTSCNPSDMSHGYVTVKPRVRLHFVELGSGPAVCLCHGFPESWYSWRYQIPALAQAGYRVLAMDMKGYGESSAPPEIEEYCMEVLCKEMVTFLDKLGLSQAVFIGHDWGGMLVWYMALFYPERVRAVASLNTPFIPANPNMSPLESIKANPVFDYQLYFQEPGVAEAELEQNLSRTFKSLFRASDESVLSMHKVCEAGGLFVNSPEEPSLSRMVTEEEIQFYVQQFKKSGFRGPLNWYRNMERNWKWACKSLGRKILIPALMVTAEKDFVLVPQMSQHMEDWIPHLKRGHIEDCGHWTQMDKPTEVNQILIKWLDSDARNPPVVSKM
sEH inhibitor: blocks human soluble epoxide hydrolase activity | 91,000 tested, 0.34% active | recombinant human sEH enzymatic activity assay | AID 707 | inhibition, % at 2 µM; in the data active means inhibition above about 80%
SDO1 yeast rescue: compounds rescuing growth of sdo1-depleted yeast, bone marrow failure model; z-score at 10 µM; S. cerevisiae sdo1-depleted JHY4D growth rescue, OD600 30 h; active compounds read high; pdr5 snq2 efflux-pump mutant strain; 140,000 tested, 0.21% active;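 active means z-score above 3 at both the 24 hr and the 30 hr optical density reads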
SDO1 rescue DR: confirmation of growth rescue in SDO1-depleted yeast, bone marrow failure; shares compounds with SDO1 yeast rescue; S. cerevisiae JHY4D (SDO1-depleted) growth rescue, OD600, 30 h; active compounds read high; efflux-deficient strain, SNQ2 and PDR5 mutated; 440 tested, 44% active; OD recovery (concentration not given with the values); AID 949;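 active means yeast growth recovered at 30 hours, either rising with dose fitted slope above 0.001 or with average optical density gain above 0.07, some results past the limit were not filed as active; inactive means growth falling with dose or no effect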
A number is an active result; n = inactive; x = not tested or not shown.

SMILES	MRP reversal	Measles CPE	MRP-1 activ	sEH act	sEH inhibitor	SDO1 yeast rescue	SDO1 rescue DR
COc1ccc(/C=N\NC(=O)COc2ccc(Cl)cc2Cl)c(C(=O)O)c1OC	x	n	n	x	x	n	n
Cn1c(=O)c2c(ncn2CC(=O)N/N=C/c2ccc(Br)s2)n(C)c1=O	x	n	n	x	x	n	x
COc1ccc(CCN2C(=O)c3cccc4cccc(c34)C2=O)cc1OC	x	n	n	n	n	n	0.094
CN1CCN(c2nc(-c3cccs3)nc3ccccc23)CC1	x	n	n	x	x	n	x
CC(=O)C1C(c2ccc(F)cc2)C2C(C)=NN=C2CC1(C)O (stereo not given)	x	n	n	x	x	9.7	0.072
COc1ccc(C2=NOC(C(=O)Nc3cccnc3)C2)cc1 (stereo not given)	n	n	n	n	n	3.5	n
Cc1ccc(-n2[nH]c(C)c(C=Nc3cc(C)ccn3)c2=O)cc1	n	n	n	n	n	9.4	0.07
Cc1cccc(N2CCN(C(=O)Cc3c(C(=O)O)[nH]c4ccc(Cl)cc34)CC2)c1C	x	n	n	n	n	n	x
CCN(CC)C(=S)SCC(=O)Nc1nc(-c2ccccc2)c(-c2ccccc2)o1	x	n	n	x	x	n	x
COC(=O)c1c(NC(=O)CN2C(=O)C(=O)N(CC(C)C)C2=O)sc2c1CCCCC2	x	n	n	x	x	n	x
c1ccc(Cc2nnc3sc(-c4ccncc4)nn23)cc1	n	n	n	n	n	n	x
O=C1CN(C(=O)c2cc([N+](=O)[O-])ccc2Cl)C(c2ccc(F)cc2)c2cc(F)ccc2N1 (stereo not given)	x	n	n	x	x	n	x
CCOC(=O)CN(C(=O)CSc1nnc(CNc2ccc(F)cc2)n1C)c1ccccc1	n	n	n	n	n	n	x
O=C(/C(=C(\[O-])c1ccccc1)[n+]1ccc2ccccc2c1)c1ccc(Cl)cc1	x	n	n	x	x	n	x
Cc1ccc(N(Cc2ccc(C(=O)NCCSc3ccccn3)cc2)S(C)(=O)=O)cc1C	x	n	n	x	x	7.2	0.1
COc1ccc(-n2cnnc2SCc2cnc(-c3ccccc3)s2)cc1	n	n	n	n	n	3.1	n
COc1ccc(C(=O)NCCc2cn3ccc(C)cc3n2)cc1	n	n	n	n	n	n	0.081
C/C(Nc1ccc(F)cc1)=C(/C#N)C(N)=O	n	n	n	n	n	n	x
O=C(Nc1nncs1)C1COc2ccccc2O1 (stereo not given)	n	n	n	n	n	n	x
S=C(Nc1ccccc1)Nc1nc2ccccc2n1CCOc1ccc(Br)cc1	x	n	n	x	x	7.6	0.089
Cc1ccc(N=C/C(C(=O)C(F)(F)F)=C(\O)c2ccco2)cc1Cl	x	n	n	x	x	n	x
CCCc1nc2ccccc2c(=O)n1N	n	n	n	n	n	3.6	n
Cc1ccc(C(=O)COC(=O)CCC(=O)NC2CCCCC2)cc1C	n	n	n	n	n	8.2	n
COc1ccc(NC(=O)COC(=O)/C=C/C(=O)OCC(=O)Nc2ccc(OC)c(Cl)c2)cc1Cl	x	n	n	x	x	n	n
COc1ccc(NS(=O)(=O)c2ccc(NS(C)(=O)=O)cc2)cc1	n	n	n	n	n	n	x
SMILES	MRP reversal	Measles CPE	MRP-1 activ	sEH act	sEH inhibitor	SDO1 yeast rescue	SDO1 rescue DR
O=C(NCc1cccs1)C1CCC(CNS(=O)(=O)c2cccc3nsnc23)CC1 (stereo not given)	n	n	n	n	n	n	x
CCN(CC)S(=O)(=O)c1ccc(C(=O)Nc2cc3oc4ccccc4c3cc2OC)cc1	x	n	n	x	x	n	n
COc1ccc(-c2nc3nc(C)cc(C)n3n2)cc1	n	n	n	n	n	13	n
O=C1CSC(c2ccccn2)N1c1ccccc1 (stereo not given)	x	n	n	n	n	4.1	0.08
COc1ccc(NC(=O)CSc2nnc(NC(=O)c3ccc(S(=O)(=O)N4CCOCC4)cc3)s2)cc1	x	n	n	x	x	n	x
CCCCOC(=O)Nc1ccc(S(=O)(=O)Nn2cnnc2)cc1	x	18	n	x	x	3.7	0.12
C=CCn1cc(C(=O)NCCCOCC)c(=O)c2cc(S(=O)(=O)N(CC)CC)ccc21	n	x	n	n	n	n	x
CCN(CC)C(=O)C[n+]1cccc(C(N)=O)c1	x	n	n	x	x	n	x
Cn1c(=O)c2c(nc(N3CCCC3)n2CC(O)CO)n(C)c1=O (stereo not given)	n	n	n	n	n	n	0.097
O=S(=O)(O)c1nc2ccccc2n1CCOc1ccccc1	n	n	n	n	n	8.3	n
O=C(COC(=O)Cc1cccs1)Nc1ccccc1	n	n	n	n	n	n	0.034
Cc1ccc(NC(=O)C2C3C=CC4(CN(Cc5cccnc5)C(=O)C24)O3)cc1F (stereo not given)	n	n	n	x	x	n	x

Assay outcomes deposited in PubChem by several laboratories.
